# Measurements as given in PubChem BioAssay (EPA / NIEHS).
# Results filed as inconclusive are left out. Calls of active or inactive are those of the source. How the source made its calls, unless noted: active means hit-call score of the fitted dose curve at least 0.9, where 1 is the maximum; inactive means score below 0.9.
# Assays:
# [1] = ATG_M_06_TRANS: Attagene TRANS-FACTORIAL HepG2 Assay for M06 Transcription Factor (Internal Marker) (AID 2282983; active means hit-call score of the fitted dose curve at least 0.9, where 1 is the maximum); settings: HepG2 Attagene TRANS M06 internal marker reporter
# How it was run: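 HepG2 cells transiently transfected with multiplexed GAL4-UAS reporter transcription units; after 24 h compound exposure, reporter mRNA measured by RT-PCR, FAM-labelled primer extension, HpaI digestion and capillary electrophoresis. Gain-of-signal fitted versus DMSO baseline; background control readout.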
# [2] = ATG_M_32_TRANS: Attagene TRANS-FACTORIAL HepG2 Assay for M32 Transcription Factor (Internal Marker) (AID 2282984; active means hit-call score of the fitted dose curve at least 0.9, where 1 is the maximum); settings: HepG2 Attagene TRANS M32 internal marker reporter
# How it was run: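 Human hepatoma HepG2, transient MRTU transfection, 24 h treatment. RNA → RT-PCR → fluorescent primer extension → HpaI digest (2 h, 37 C) → CE. Positive-direction fit vs DMSO.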
# [3] = molecular target: Transcriptional activator Myb (Homo sapiens) (UniProt P10242); test: ATG_Myb_CIS: Attagene CIS-FACTORIAL HepG2 Assay for human Myeloblastosis (Myb) Proto-Oncogene Transcription Factor (AID 2282986); settings: HepG2 Attagene CIS-FACTORIAL Myb reporter transcription; actives raise or lower the signal
# Chain of Transcriptional activator Myb (Homo sapiens) (P10242 whole entry, looked up): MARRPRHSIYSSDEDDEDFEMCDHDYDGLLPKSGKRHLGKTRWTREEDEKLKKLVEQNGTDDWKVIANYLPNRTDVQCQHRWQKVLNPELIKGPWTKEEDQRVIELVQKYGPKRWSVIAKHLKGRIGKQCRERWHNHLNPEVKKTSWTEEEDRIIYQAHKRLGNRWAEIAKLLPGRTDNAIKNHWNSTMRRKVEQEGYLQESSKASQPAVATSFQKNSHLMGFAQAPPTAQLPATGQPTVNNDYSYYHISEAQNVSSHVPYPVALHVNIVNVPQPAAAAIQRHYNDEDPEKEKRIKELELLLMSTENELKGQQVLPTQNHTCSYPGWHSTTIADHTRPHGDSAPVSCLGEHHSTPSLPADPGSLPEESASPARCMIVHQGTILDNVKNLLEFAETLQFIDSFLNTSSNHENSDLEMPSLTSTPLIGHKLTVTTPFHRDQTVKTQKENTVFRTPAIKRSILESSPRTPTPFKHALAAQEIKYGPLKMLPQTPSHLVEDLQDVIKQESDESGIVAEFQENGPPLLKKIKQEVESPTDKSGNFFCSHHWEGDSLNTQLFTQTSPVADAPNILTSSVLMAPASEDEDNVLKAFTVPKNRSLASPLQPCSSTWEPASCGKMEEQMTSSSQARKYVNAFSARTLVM
# How it was run: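 Multiplexed cis-reporter system in HepG2: transient transfection, 24 h treatment, mRNA readout by RT-PCR and capillary electrophoresis. Both increases and decreases are scored versus DMSO negative control.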
# [4] = molecular target: Nuclear respiratory factor 1 (Homo sapiens) (UniProt Q16656); test: ATG_NRF1_CIS: Attagene CIS-FACTORIAL HepG2 Assay for human Nuclear Respiratory Factor 1 (NRF1) Orphan Gene (AID 2282987); settings: HepG2 NRF1 cis-element reporter, Attagene multiplex; actives raise or lower the signal
# Chain of Nuclear respiratory factor 1 (Homo sapiens) (Q16656 whole entry, looked up): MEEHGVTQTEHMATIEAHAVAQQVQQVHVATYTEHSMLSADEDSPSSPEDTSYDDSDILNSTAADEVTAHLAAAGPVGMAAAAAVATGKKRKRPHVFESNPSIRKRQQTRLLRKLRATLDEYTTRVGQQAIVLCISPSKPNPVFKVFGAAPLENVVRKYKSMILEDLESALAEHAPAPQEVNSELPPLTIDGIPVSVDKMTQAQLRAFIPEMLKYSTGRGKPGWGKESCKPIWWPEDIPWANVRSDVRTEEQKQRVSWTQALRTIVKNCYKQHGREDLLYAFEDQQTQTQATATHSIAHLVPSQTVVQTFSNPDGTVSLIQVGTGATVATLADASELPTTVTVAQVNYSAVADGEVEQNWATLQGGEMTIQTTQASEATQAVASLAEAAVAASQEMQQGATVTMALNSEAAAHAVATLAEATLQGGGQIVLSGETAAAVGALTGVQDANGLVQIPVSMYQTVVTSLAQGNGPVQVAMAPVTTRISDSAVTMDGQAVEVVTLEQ
# How it was run: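 Endogenous factor activity was captured via cis-element-driven reporter transcripts in HepG2 cells. Following 24 h chemical treatment, transcripts were quantified by RT-PCR and capillary electrophoresis.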
# [5] = molecular target: Myc proto-oncogene protein (Homo sapiens) (UniProt P01106); test: ATG_Myc_CIS: Attagene CIS-FACTORIAL HepG2 Assay for human Myelocytomatosis (Myc) Proto-Oncogene Transcription Factor (AID 2282990); settings: HepG2, Attagene cis-reporter transcription factor activity; actives raise or lower the signal
# Chain of Myc proto-oncogene protein (Homo sapiens) (P01106 whole entry, looked up): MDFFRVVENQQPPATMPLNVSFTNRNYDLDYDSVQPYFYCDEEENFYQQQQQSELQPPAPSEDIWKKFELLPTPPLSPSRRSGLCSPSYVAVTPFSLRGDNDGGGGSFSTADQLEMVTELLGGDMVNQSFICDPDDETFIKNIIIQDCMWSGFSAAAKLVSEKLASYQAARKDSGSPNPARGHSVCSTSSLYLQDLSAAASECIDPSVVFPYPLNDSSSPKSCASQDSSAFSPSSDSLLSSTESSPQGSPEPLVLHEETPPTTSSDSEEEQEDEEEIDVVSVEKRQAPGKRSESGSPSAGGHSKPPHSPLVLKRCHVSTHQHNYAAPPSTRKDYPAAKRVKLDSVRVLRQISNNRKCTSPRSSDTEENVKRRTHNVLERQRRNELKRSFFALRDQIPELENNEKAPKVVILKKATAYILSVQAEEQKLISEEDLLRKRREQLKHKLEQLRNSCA
# How it was run: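 Multiplexed cis-reporter transcription in HepG2 cells after 24 h chemical treatment. Reporter mRNA measured by RT-PCR and capillary electrophoresis fluorescence; activity fitted bidirectionally against DMSO control.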
# [6] = ATG_NF_kB_CIS: Attagene CIS-FACTORIAL HepG2 Assay for human Nuclear Factor Kappa B (NF-kB) (AID 2282991); settings: HepG2 Attagene cis-factorial NF-kB reporter mRNA; actives raise or lower the signal
# How it was run: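 After 24 h compound incubation, transfected HepG2 cells yield total RNA; reporter cDNA is PCR-amplified, end-labelled with 6-FAM, HpaI-digested and analysed on a genetic analyser. Endogenous factor activity, DMSO-referenced bidirectional fit.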
# [7] = ATG_NRF2_ARE_CIS: Attagene CIS-FACTORIAL HepG2 Assay for human Nuclear Factor Erythroid 2 Related Factor 2 (NFR2) response to Antioxidant Response Elements (ARE) (AID 2282992); settings: HepG2 Attagene ARE/NRF2 reporter, transcription factor activity; actives raise or lower the signal
# How it was run: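 Transient MRTU transfection of HepG2; 24 h compound exposure; TriZol RNA, RT with oligo(dT), PCR, 6-FAM primer extension, HpaI cut, CE. Bidirectional fit vs DMSO.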
# [8] = ATG_Oct_MLP_CIS: Attagene CIS-FACTORIAL HepG2 Assay for human Octamer-Binding Transcription Factor (Oct) (AID 2282993); settings: HepG2 Attagene cis-factorial Oct reporter, mRNA; actives raise or lower the signal
# How it was run: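 After 24 h compound exposure, transfected HepG2 cells were lysed for total RNA; reporter-specific cDNA was PCR-amplified, fluorescently labelled and sized by capillary electrophoresis. Bidirectional curve fitting used DMSO as baseline.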
# [9] = molecular target: Cellular tumor antigen p53 (Homo sapiens) (UniProt P04637); test: ATG_p53_CIS: Attagene CIS-FACTORIAL HepG2 Assay for human p53 Transcription Factor (AID 2282994); settings: HepG2 p53 cis-element reporter, Attagene mRNA; actives raise or lower the signal
# Chain of Cellular tumor antigen p53 (Homo sapiens) (P04637 whole entry, looked up): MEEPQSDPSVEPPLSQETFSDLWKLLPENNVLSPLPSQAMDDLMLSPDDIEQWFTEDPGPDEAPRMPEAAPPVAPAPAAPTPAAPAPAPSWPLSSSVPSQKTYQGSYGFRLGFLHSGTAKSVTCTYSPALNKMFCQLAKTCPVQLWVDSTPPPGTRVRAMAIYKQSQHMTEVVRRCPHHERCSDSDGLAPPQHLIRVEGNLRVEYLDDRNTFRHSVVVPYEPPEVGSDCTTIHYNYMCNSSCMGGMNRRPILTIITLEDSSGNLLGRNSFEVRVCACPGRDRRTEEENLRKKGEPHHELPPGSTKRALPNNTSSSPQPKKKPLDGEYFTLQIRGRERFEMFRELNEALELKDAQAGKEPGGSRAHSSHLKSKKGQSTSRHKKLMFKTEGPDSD
# How it was run: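 HepG2, transient MRTU transfection (cis promoter elements, endogenous TFs); 24 h dosing; RNA isolation, RT-PCR, 6-FAM primer extension, HpaI digest, CE fluorescence; bidirectional fit vs DMSO.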
# [10] = BSK_3C_uPAR: BioMAP Diversity Plus: 3C Assay for Urokinase-type plasminogen activator receptor (uPAR) Biomarker Activity (AID 2282998); settings: BioMAP 3C HUVEC, uPAR biomarker ELISA; actives raise or lower the signal
# How it was run: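 Values derive from bidirectional curve fitting relative to DMSO, which served as baseline of activity. uPAR was measured by ELISA in human umbilical vein endothelial primary cultures 24 h after compound addition.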
# [11] = BSK_4H_Eotaxin3: BioMAP Diversity Plus: 4H Assay for Eotaxin 3 Biomarker Activity (AID 2283000); settings: primary human endothelial cells (HUVEC); actives raise or lower the signal;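 further: CCL26 protein level quantified by ELISA in parallel with SRB cytotoxicity check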
# How it was run: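 HUVEC, 24 h post-dose, ELISA for Eotaxin-3/CCL26. Gain or loss of signal fitted bidirectionally vs DMSO baseline.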
# [12] = molecular target: Hepatocyte nuclear factor 4-alpha (Homo sapiens) (UniProt P41235); test: ATG_HNF4a_TRANS: Attagene TRANS-FACTORIAL HepG2 Assay for human Hepatocyte Nuclear Factor 4 alpha (HNF4a) (AID 2282982; active means hit-call score of the fitted dose curve at least 0.9, where 1 is the maximum); settings: HepG2 HNF4a transactivation reporter, mRNA readout
# Chain of Hepatocyte nuclear factor 4-alpha (Homo sapiens) (P41235 whole entry, looked up, the tested form may be a part): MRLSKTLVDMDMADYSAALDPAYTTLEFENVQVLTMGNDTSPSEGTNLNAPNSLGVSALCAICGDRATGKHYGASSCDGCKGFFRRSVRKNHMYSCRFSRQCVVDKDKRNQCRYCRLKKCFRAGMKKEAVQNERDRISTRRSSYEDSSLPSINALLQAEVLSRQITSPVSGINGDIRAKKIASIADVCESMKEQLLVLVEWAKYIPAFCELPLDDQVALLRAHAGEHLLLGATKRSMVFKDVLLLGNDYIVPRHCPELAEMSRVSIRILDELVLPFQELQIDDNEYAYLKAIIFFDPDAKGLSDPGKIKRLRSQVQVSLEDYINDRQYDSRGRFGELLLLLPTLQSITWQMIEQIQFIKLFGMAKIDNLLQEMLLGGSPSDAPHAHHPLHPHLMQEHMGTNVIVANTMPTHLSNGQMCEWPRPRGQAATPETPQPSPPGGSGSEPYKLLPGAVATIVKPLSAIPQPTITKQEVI
# How it was run: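 Cells used were human HepG2, transiently carrying GAL4-UAS reporter units read out against exogenous NR-GAL4 chimeras. Reporter transcript levels after 24 h dosing were quantified by fluorescent RT-PCR and capillary electrophoresis.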
# [13] = ATG_NFI_CIS: Attagene CIS-FACTORIAL HepG2 Assay for human Nuclear Factor I (NFI) (AID 2282989); settings: HepG2 cis-regulatory reporter, NFI response element transcription; actives raise or lower the signal
# How it was run: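 Multiplexed cis-reporter system in human HepG2 cells reports native TF activity as reporter mRNA induction 24 h post-dose. Fragments labelled with 6-FAM, HpaI-digested and resolved by capillary electrophoresis; activity fitted both directions versus DMSO.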
# [14] = molecular target: Nuclear receptor subfamily 4 group A member 2 (Homo sapiens) (UniProt P43354); test: ATG_NURR1_TRANS: Attagene TRANS-FACTORIAL HepG2 Assay for human Nuclear Receptor Related Protein 1 (NURR1) (AID 2282985; active means hit-call score of the fitted dose curve at least 0.9, where 1 is the maximum); settings: HepG2 Attagene TRANS reporter, mRNA readout
# Chain of Nuclear receptor subfamily 4 group A member 2 (Homo sapiens) (P43354 whole entry, looked up): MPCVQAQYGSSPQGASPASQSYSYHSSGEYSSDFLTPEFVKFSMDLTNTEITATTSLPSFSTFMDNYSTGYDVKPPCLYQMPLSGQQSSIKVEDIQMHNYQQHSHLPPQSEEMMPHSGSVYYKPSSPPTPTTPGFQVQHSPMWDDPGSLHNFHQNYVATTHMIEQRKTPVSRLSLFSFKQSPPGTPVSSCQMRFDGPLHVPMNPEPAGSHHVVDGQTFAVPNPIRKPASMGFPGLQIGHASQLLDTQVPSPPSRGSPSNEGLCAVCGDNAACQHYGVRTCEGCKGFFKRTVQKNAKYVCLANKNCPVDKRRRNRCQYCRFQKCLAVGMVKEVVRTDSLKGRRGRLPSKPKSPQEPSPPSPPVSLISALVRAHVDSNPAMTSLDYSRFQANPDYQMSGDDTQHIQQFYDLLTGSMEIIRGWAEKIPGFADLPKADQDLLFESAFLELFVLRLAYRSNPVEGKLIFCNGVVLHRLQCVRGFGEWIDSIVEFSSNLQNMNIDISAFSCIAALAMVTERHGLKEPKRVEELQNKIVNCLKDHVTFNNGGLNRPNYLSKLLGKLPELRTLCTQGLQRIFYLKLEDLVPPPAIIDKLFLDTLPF
# How it was run: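 After 24 h chemical dosing, total RNA from transiently transfected HepG2 cells was reverse-transcribed and reporter cDNA PCR-amplified, FAM-labelled and analysed by capillary electrophoresis. Activity fitted in positive direction, DMSO as negative control.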
# [15] = BSK_3C_VCAM1: BioMAP Diversity Plus: 3C Assay for Vascular cell adhesion molecule 1 (VCAM1) Biomarker Activity (AID 2282999); settings: BioMAP 3C HUVEC, VCAM1 ELISA, cytokine-stimulated; actives raise or lower the signal
# How it was run: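 Human umbilical vein endothelial cells were dosed with compound for 24 h, after which cell-surface VCAM-1 was quantified by ELISA. Bidirectional curve fitting used DMSO as negative control and activity baseline.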
# [16] = BSK_3C_TissueFactor: BioMAP Diversity Plus: 3C Assay for Tissue Factor Biomarker Activity (AID 2282997); settings: BioMAP 3C HUVEC, tissue factor biomarker readout; actives raise or lower the signal
# How it was run: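 Primary human umbilical vein endothelial cells in the 3C system were exposed to test chemical for 24 h, then Tissue Factor measured by ELISA. Activity was fitted bidirectionally against DMSO as negative control and baseline.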
SMILES,outcome [1],outcome [2],outcome [3],outcome [4],outcome [5],outcome [6],outcome [7],outcome [8],outcome [9],outcome [10],outcome [11],outcome [12],outcome [13],outcome [14],outcome [15],outcome [16],AC50 [7],AC50 [6]
C=C[Si](OCC)(OCC)OCC,inactive,inactive,inactive,inactive,inactive,inactive,inactive,inactive,inactive,inactive,inactive,,,,,,,
CC(=O)C(=O)O,inactive,,inactive,inactive,inactive,,inactive,inactive,inactive,,,inactive,inactive,,,,,
O=C[C@H](O)[C@H](O)[C@H](O)CO,inactive,,inactive,inactive,inactive,,inactive,inactive,inactive,,,,inactive,inactive,,,,
CCCCCNCCCCC,inactive,,inactive,inactive,inactive,,inactive,inactive,inactive,,,inactive,inactive,,,,,
CN(C)C(=N)N=C(N)N,inactive,inactive,inactive,inactive,inactive,inactive,inactive,inactive,inactive,,,,inactive,,,,,
CNC[C@H](O)c1cccc(O)c1,,,inactive,inactive,,inactive,inactive,inactive,inactive,inactive,inactive,inactive,inactive,inactive,inactive,,,
CCCCNC(=O)NS(=O)(=O)c1ccc(N)cc1,inactive,,inactive,inactive,inactive,inactive,inactive,inactive,inactive,,,inactive,inactive,,,,,
CNCCO,inactive,,inactive,inactive,inactive,,inactive,inactive,inactive,,,inactive,inactive,inactive,,,,
C=C(C)C(=O)NCCCN(C)C,,,inactive,inactive,,inactive,inactive,inactive,inactive,,,inactive,inactive,,,,,
NCCNCCN,inactive,inactive,inactive,inactive,inactive,inactive,inactive,inactive,inactive,inactive,inactive,inactive,,,,inactive,,
CCCCCCCCCCC(CO)CCCCCCCC (stereo unspecified),,inactive,inactive,inactive,inactive,,inactive,inactive,inactive,,,,inactive,inactive,,,,
Nc1ccc(S(N)(=O)=O)cc1,inactive,,inactive,inactive,inactive,,,inactive,inactive,,,,inactive,inactive,,,,
O=c1[nH]c(=O)n([C@H]2CCCO2)cc1F,inactive,,inactive,inactive,inactive,inactive,inactive,inactive,inactive,,,inactive,inactive,inactive,,,,
CCCCCCOC(=O)CCCCC,,inactive,inactive,inactive,inactive,inactive,inactive,inactive,inactive,,,inactive,inactive,inactive,,,,
CC(C)(C)C(=O)c1ccccc1,inactive,,inactive,inactive,inactive,inactive,inactive,inactive,inactive,,,inactive,inactive,,,,,
CC(C)Oc1ccccc1O,inactive,inactive,,inactive,inactive,inactive,inactive,inactive,inactive,inactive,inactive,,,inactive,,,,
CC1(C)OC[C@@H]2O[C@@]3(C(=O)O)OC(C)(C)O[C@H]3[C@@H]2O1,inactive,,inactive,inactive,inactive,inactive,inactive,inactive,,,,,inactive,,,,,

SMILES,outcome [1],outcome [2],outcome [3],outcome [4],outcome [5],outcome [6],outcome [7],outcome [8],outcome [9],outcome [10],outcome [11],outcome [12],outcome [13],outcome [14],outcome [15],outcome [16],AC50 [7],AC50 [6]
CC1(C)[C@@H]2CC[C@@]1(C)[C@H](O)C2,,,inactive,inactive,inactive,,inactive,inactive,inactive,,,,,,,,,
COc1ccc(Cl)cc1C,inactive,inactive,inactive,inactive,inactive,,inactive,inactive,inactive,,,,inactive,,,,,
CC1(CO)CN(c2ccccc2)NC1=O (stereo unspecified),inactive,inactive,inactive,inactive,inactive,inactive,inactive,inactive,inactive,,,,inactive,inactive,,,,
C=CC(C)(CCC=C(C)C)OC=O (stereo unspecified),inactive,inactive,inactive,inactive,inactive,,,inactive,inactive,,,inactive,inactive,,,,153 µM (active),
COC(C(=O)O)c1ccccc1 (stereo unspecified),inactive,,inactive,inactive,inactive,inactive,inactive,inactive,inactive,,,inactive,inactive,,,,,
CCCCCCCCC,,inactive,inactive,inactive,inactive,inactive,inactive,inactive,inactive,,,inactive,inactive,,,,,
CC(C)[C@@H]1CC[C@@H](C)CC1=O,,,inactive,inactive,inactive,,inactive,inactive,inactive,,,inactive,inactive,,,,,
CO[Si](CCCn1c(=O)n(CCC[Si](OC)(OC)OC)c(=O)n(CCC[Si](OC)(OC)OC)c1=O)(OC)OC,inactive,inactive,inactive,inactive,inactive,inactive,inactive,inactive,inactive,,,inactive,,,,,,
C=C(C)C(=O)OCc1ccccc1,,inactive,inactive,inactive,inactive,inactive,inactive,inactive,,,,inactive,inactive,inactive,,,,
CC1(C)C(=O)N(Br)C(=O)N1Cl,,inactive,inactive,inactive,inactive,inactive,,inactive,inactive,,,inactive,inactive,,,,100 µM (active),
C=COCCOCCOCCOC=C,inactive,inactive,inactive,inactive,,inactive,inactive,inactive,inactive,,,inactive,inactive,,,,,
O=C1CCc2ccccc2O1,inactive,,inactive,inactive,inactive,,inactive,inactive,inactive,,,inactive,,inactive,,,,
CC(=O)Nc1ccccc1O,inactive,,inactive,inactive,inactive,inactive,inactive,inactive,inactive,inactive,inactive,,,inactive,inactive,,,
ClCCCl,inactive,,inactive,inactive,inactive,inactive,inactive,inactive,inactive,,,,inactive,inactive,,,,
CCCCCCCCCCCCCCCC(=O)O,inactive,inactive,,inactive,inactive,inactive,inactive,inactive,inactive,,,,inactive,inactive,,,,
CCCCC(CC)COC(=O)/C=C\C(=O)OCC(CC)CCCC (stereo unspecified),,inactive,inactive,inactive,inactive,,,inactive,inactive,inactive,inactive,,inactive,inactive,inactive,,,45.6 µM (active)
